MITF act = activators of MITF-driven TRPM1 promoter reporter, primary screen, cell-based, SK-MEL-5, luciferase, single point. 0.75% of 300,000 active. SK-MEL-5 TRPM1-promoter luciferase, 24 h; % of positive control, neutral wells = 0. activation, % at 12.5 µM;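 active = mean activation of at least 80% with every replicate also reaching 80%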;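 also: 0% = neutral control wells and 100% = parthenolide positive control wells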
Statin myotox sup = suppressors of statin myotoxicity in C2C12 myotubes, primary screen, cell-based, single point, plate reader; rescue of ATP level, % at 7.49 µM; AID 602340, 2012; 0.78% of 330,000 active; C2C12 myotubes + simvastatin, ATP luminescence, 48 h; scaled: DMSO 0, geranylgeraniol control 100;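 active = mean ATP rescue above about 67%, or every replicate alone reaching that limit, limit read from the data, passing the limit was not always enough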;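 also: myotubes were challenged with 10 µM simvastatin during compound exposure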
Wnt bcat act = Wnt/beta-catenin pathway activators, primary screen, cell-based, plate reader, single point. 1.2% of 300,000 active. activation, % at 9.35 µM. Wnt/beta-catenin reporter cell assay, activator; in the data active = activation above about 30%, passing the limit was not always enough;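 also: 0% = neutral control wells and 100% = positive control wells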
esBAF inh = Bmi1 luciferase reporter increase in mESCs, primary screen, esBAF inhibitor project, mouse ES cells, Bmi1 luciferase knock-in, single point | AID 602393, 2012 | 2% of 350,000 active | reporter increase, % at 12.5 µM | 24 h; 100% = twice the neutral-well signal; in the data active = activation above about 40%;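 also: 0% = median of the plate's neutral control wells and 100% = double that signal; a rise in the Bmi1 reporter signal indicates esBAF inhibition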
* marks the source's active call; other numbers are inactive results; ? = inconclusive; . = no result shown; ! = a repeat was not active. Hits are enriched below; roughly 3% of the tested compounds scored in any of these assays.

SMILES | MITF act | Statin myotox sup | Wnt bcat act | esBAF inh
CCN1[C@@H]2Cn3c(ccc(-c4ccccc4F)c3=O)[C@H]1[C@@H](C(=O)NCCOC)[C@@H]2CO | . | 5 | . | 3
O=C(Nc1ccc(-c2cn3ccsc3n2)cc1)C1CC1 | 58 | -31 | 42* | 38
Cc1cccc(C)c1NS(=O)(=O)c1ccc(F)cc1 | -5 | 115* | . | -4
CC=Cc1ccc2n(c1=O)C[C@H]1[C@H](CO)[C@@H](C(=O)NCC3CC3)N(Cc3ccncc3)[C@@H]21 (mixture of isomers) | . | -16 | . | -3
CC(C)=CCC/C(C)=C/CNC(=O)C[C@H]1C[C@H](C(=O)N2CCCCC2)[C@@]2(CCc3ccccc3)c3[nH]c4ccc(Cl)cc4c3CCN2C1=O | 8 | -2 | -3 | -4
O=C(Nc1ccc(Cl)c(S(=O)(=O)N2CCOCC2)c1)c1cc2ccccc2oc1=O | 27 | 2 | 3 | 82*
Cc1cc(C)cc(NC(=O)CCc2c(C)nn(-c3ccc(N4CCCCC4)nn3)c2C)c1 | ? | 1 | 16 | 68*
CC1Cc2nc(SCC(=O)c3ccccc3)n(Cc3ccccc3)c(=O)c2S1 (stereo unspecified) | . | 6 | 15 | 81*
CCC(=O)N[C@@H]1CC[C@H](CCn2cc(-c3cccc(OC)c3)nn2)O[C@@H]1CO | . | -4 | . | 0
CCCNC(=O)N(C)C[C@H]1Oc2cc(-c3cncnc3)ccc2S(=O)(=O)N([C@@H](C)CO)C[C@H]1C | . | 10 | . | -4
CCN(CC)S(=O)(=O)c1cccc(-c2nc3n(n2)Cc2ccccc2-3)c1 | -16 | -21 | -2 | 75*
CCC(=O)Nc1ccc2c(c1)C(=O)N(C)[C@@H]1CC[C@H](CC(=O)N[C@@H](C)c3ccccc3)O[C@@H]1CO2 | . | -5 | . | -1
CCOc1ccc(/C=C2\CCC(C3CCCC3)C2=O)cc1OC (stereo unspecified) | 48 | 4 | 22 | 17
C[C@H]1CN([C@@H](C)CO)C(=O)Cc2cc(NS(=O)(=O)c3ccc(Cl)cc3)ccc2O[C@@H]1CN(C)S(=O)(=O)c1cn(C)cn1 | . | 28 | . | 4
CO[C@H]1CN(C)C(=O)c2cc(NC(=O)C3CCOCC3)ccc2OC[C@@H](C)N(C(=O)c2ccccc2)C[C@@H]1C | . | -15 | . | -3
O=C(NC1CCCCC1)c1cc2cc(Br)ccc2o1 | . | -5 | -1 | 56*
O=C(NCCS(=O)(=O)NCCc1ccccc1)c1ccc2c(c1)OCO2 | 108* | . | -1 | .
c1ccc(C2Nc3ccccc3-c3nc4ccccc4n32)cc1 (stereo unspecified) | . | -9 | 37* | 45*
O=C(Nc1ccc(Cl)c([N+](=O)[O-])c1)c1ccc2c(c1)OCCO2 | 95* | -39 | 15 | 86*
COc1cccc(CN(C(=O)c2cc3ccccc3oc2=O)C2CC2)c1 | . | 14 | ? | 57*
CCNc1ccc(Br)cc(C(=O)/C=C/c2ccc(Cl)cc2Cl)c1=O | -25 | 82* | -6 | 7
O=C(Cc1ccc([N+](=O)[O-])cc1)Nc1cccnc1 | 7 | . | 7 | .
CCCC(=O)Nc1ccc2c(c1)OC[C@H](C)N(C(=O)c1ccccc1F)C[C@@H](C)[C@H](OC)CN(C)C2=O | . | 23 | . | -8
C[C@@H]1CN([C@H](C)CO)C(=O)c2cc(NS(=O)(=O)c3ccc(F)cc3)ccc2O[C@@H](C)CCCCO[C@H]1CN(C)CC1CCCCC1 | . | -309 | . | -2
Cc1[nH]c2ccccc2c1/C=N/Nc1nc2ccccc2[nH]1 | . | . | 98* | .
SMILES | MITF act | Statin myotox sup | Wnt bcat act | esBAF inh
CC(C)C[C@@]12C(=O)N(c3cccc(Cl)c3)C(=O)N1[C@H](c1ccc(Br)cc1)[C@@H]1C(=O)N(C(C)(C)C)C(=O)[C@@H]12 | 7 | 98* | -6 | -2
O=C(CN1CCOCC1)NCC[C@H]1CC[C@H](NC(=O)Nc2ccc(F)cc2)[C@@H](CO)O1 | . | -2 | . | 3
CC(C)NC(=O)N(C)C[C@@H]1Oc2ccc(NC(=O)CCC(F)(F)F)cc2CC(=O)N([C@H](C)CO)C[C@@H]1C | . | -1 | . | 0
COc1cccc(S(=O)(=O)N[C@H]2C=C[C@H](CC(=O)NCc3ccc(F)cc3)O[C@H]2CO)c1 | . | -6 | . | 1
Cc1cccc2c(=O)c(C(=O)NCCc3ccccc3)c[nH]c12 | 39 | -4 | 5 | 52*
CCCn1c2c(c(O)c(C(=O)NC)c1=O)CCCC2 | -4 | 119* | . | -2
COC(=O)NNC(=O)COc1ccc(Cl)cc1 | 7 | 94* | -2 | -6
CCc1cccc2c(C(=O)CN3C(=O)NC4(CCCCCC4)C3=O)c[nH]c12 | 102* | -239 | -2 | -22
COc1cccc(CC(NC(C)=O)C(=O)NC2CCN(c3nc(C)cc(C)c3C#N)CC2)c1 (stereo unspecified) | -12 | 118* | 3 | 0
Cc1ccc2[nH]c(=O)c(NC(N)=S)nc2c1 | 5 | 101* | . | 1
CCOC(=O)/C(C#N)=C1/C=CN(c2ccc(C)cc2)C=N1 | 60 | 5 | 20 | 47*
CC1(Cc2ccc3c(c2)OCO3)C(=O)Nc2c(Cl)ccc(Cl)c21 (stereo unspecified) | . | 88* | -1 | -7
CCc1ccc(NC(=O)C2C3/C=C\CCCCC32)cc1 (stereo unspecified) | 94* | -15 | . | 61*
CO[C@@H]1CN(C)C(=O)c2ccc(NS(=O)(=O)c3cn(C)cn3)cc2OC[C@H](C)NC[C@@H]1C | . | 2 | . | -9
CCNC(=O)C[C@@H]1C=C[C@H](NC(=O)C2CC2)[C@H](CO)O1 | . | -2 | . | 5
O=C(CCNC(=O)c1ccco1)Nc1nc2ccccc2s1 | 26 | -1 | 26 | 37
C[C@@H]1CN([C@@H](C)CO)C(=O)c2cc(NC(=O)Cn3cnnn3)ccc2O[C@H]1CN(C)C(=O)Nc1ccccc1 | . | . | . | -3
Fc1cccc(-c2c(-c3ccccc3)ncc3cc(F)ccc23)c1 | 4 | 23 | 2 | -6
COc1cccc(C(=O)Nc2ccc3c(c2)C(=O)N(C)[C@@H]2CC[C@H](CC(=O)NCc4ccccc4F)O[C@H]2CO3)c1 | . | 2 | . | 2
CC(C)NC(=O)c1cc2ccccc2o1 | . | 1 | -2 | 1
N/C(=N\OC(=O)Cc1ccc(Cl)cc1)c1ccccn1 | 78 | 9 | . | 47*
COCCNC(=O)C[C@@H]1CC[C@H]2[C@H](COc3ccc(NC(=O)COC)cc3C(=O)N2C)O1 | . | 2 | . | -1
C[C@@H]1CN([C@@H](C)CO)C(=O)c2cc(NC(=O)Cn3cnnn3)ccc2O[C@H]1CN(C)CC1CCCCC1 | . | -1 | . | 8
COc1ccccc1NC(=O)c1ccccc1C(=O)Nc1ccccc1OC | 4 | -5 | 0 | 2
CCOC(=O)Oc1ccc2c(=O)c(Oc3cccc(C)c3)coc2c1 | 26 | 2 | 18 | ?
C[C@H](CO)N1C[C@H](C)[C@@H](CN(C)Cc2ccc(Oc3ccccc3)cc2)Oc2ncc(-c3cncnc3)cc2C1=O | . | -3 | . | 0
C[C@@H]1CCCCO[C@H](CN(C)Cc2ccc(C(=O)O)cc2)[C@@H](C)CN([C@H](C)CO)C(=O)c2cc(NS(=O)(=O)c3cccs3)ccc2O1 | . | . | . | -3
CNC(=O)C[C@@H]1CC[C@@H]2[C@H](COC[C@@H](O)CN2C(=O)c2ccc3c(c2)OCO3)O1 | . | 22 | . | -6

Source: PubChem BioAssay (Broad Institute)
